# Calls of active or inactive are those of the source.
# Columns and labels:
# [1] = tested on: Human papillomavirus type 1a protein E7 (residues 44-93); experiment: HPV1a E7 fragment binders on microarrays, primary screen, biochemical, small-molecule microarray, residues 44-93, 635 nm fluorescence (AID 1108); conditions: small-molecule microarray binding, fluorescence 635 nm; higher = more signal;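 also: E7 fragment applied at 1 µg/mL in TBST for 1 h at 4 C; score combines spot fluorescence with its signal to noise ratio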
# [2] = modulators of HCV replicon luciferase signal, primary screen, HCV replication inhibitor project, Huh7 cells, luciferase reporter (AID 1109); conditions: 48 h, higher = more signal;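 also: huh7 hepatoma cells harbouring a luciferase neomycin HCV replicon reporter; luciferase luminescence as measure of HCV replicon replication; test concentration not given here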
# [3] = target: Left-right determination factor 2 (Homo sapiens) (UniProt O00292); experiment: LEFTY2 binders on small-molecule microarrays, primary screen, biochemical, small-molecule microarray, 635 nm fluorescence scan (AID 1110); conditions: LEFTY2 binding, higher = more signal
# [4] = target: Calmodulin-1 (Homo sapiens) (UniProt P0DP23); experiment: CALM1 binders on microarrays, EGTA buffer, profiling panel, biochemical, small-molecule microarray, Cy5-labelled CALM1 (AID 1111); conditions: Cy5-CALM1 binding fluorescence, higher = more signal;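 also: labelled calmodulin applied in Tris saline Tween buffer holding calcium plus EGTA and DTT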
# [5] = target: Calmodulin-1 (Homo sapiens) (UniProt P0DP23); experiment: calcium-bound CALM1 binders on microarrays, profiling panel, artefact control for SMM control-protein annotation, biochemical, small-molecule microarray, Cy5-labelled CALM1, plus calcium (AID 1112); conditions: Cy5-CALM1 binding fluorescence, higher = more signal;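 also: score merges spot fluorescence with signal to noise from triplicate slides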
# [6] = small-molecule microarray binders of probe aWnt5a, primary screen, biochemical, biotinylated probe, 635/667 nm fluorescence (AID 1113); conditions: higher = more signal;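 also: score merges 667 nm fluorescence intensity with signal-to-noise per printed feature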
# [7] = small-molecule microarray binders of probe aShh, primary screen, biochemical, biotinylated probe, 635/667 nm fluorescence (AID 1114); conditions: higher = more signal;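 also: probe is biotin-labelled aShh protein from a stem cell growth factor screen; measures binding of labelled protein to compounds printed on the slide; score merges feature fluorescence at 667 nm with signal-to-noise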
# [8] = small-molecule microarray binders of probe aNog, primary screen, biochemical, biotinylated probe, 635/667 nm fluorescence (AID 1115); conditions: higher = more signal;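 also: probe is biotinylated aNog protein used at 0.15 µg/mL for 1 h at 4 C; z-score combines 667 nm fluorescence of each spot with its signal to noise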
# [9] = target: Torsin-1A-interacting protein 1 (Homo sapiens) (UniProt Q5JTV8); experiment: LAP1 binders from COS7 cell lysate, primary screen, small-molecule microarray, 635/667 nm fluorescence (AID 1116); conditions: COS7-hLAP1 lysate binding, 635 nm fluorescence, higher = more signal
# [10] = target: Alpha-bungarotoxin (Bungarus multicinctus) (UniProt P60615); experiment: alpha-bungarotoxin binders on microarray, profiling panel, artefact control for SMM control protein annotation, biochemical, small-molecule microarray, Alexa647 label, 635/667 nm fluorescence (AID 1117); conditions: alpha-BTX-A647 binding fluorescence, higher = more signal
# Albumin (Bos taurus) = Albumin (Bos taurus) (UniProt P02769); experiment: bovine serum albumin binders on microarray, profiling panel, artefact control for SMM control protein annotation, biochemical, small-molecule microarray, Alexa647 label, 635/667 nm fluorescence (AID 1118); conditions: BSA-A647 binding, fluorescence 635 nm, higher = more signal;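 also: score merges 667 nm emission intensity and signal-to-noise per printed compound spot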
# [11] = small-molecule microarray binders of probe aXIP, primary screen, biochemical, NeuroSMM set, 635/667 nm fluorescence (AID 1119); conditions: higher = more signal, called active from +8 up or from −8 down;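 also: probe is the protein aXip251-270 applied at 1 µg/mL to compound-printed slides; binding of probe to printed compounds measured as 667 nm fluorescence plus signal to noise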
# [12] = small-molecule binders of probe aNOTCH3, primary screen, biochemical, small-molecule microarray, 635/667 nm fluorescence (AID 1120); conditions: higher = more signal;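 also: probe is a biotin-tagged antibody raised against NOTCH3 rather than NOTCH3 protein; score merges spot fluorescence near 667 nm with spot signal to noise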
# [13] = small-molecule binders of probe aNOTCH2, primary screen, biochemical, small-molecule microarray, 635/667 nm fluorescence (AID 1121); conditions: higher = more signal;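 also: score merges feature fluorescence read at 667 nm with its signal to noise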
# [14] = target: Carbonic anhydrase 2 (Homo sapiens) (UniProt P00918); experiment: CAII small-molecule binders, profiling panel, biochemical, small-molecule microarray, Alexa647-labelled CAII (AID 1122); conditions: CAII-A647 binding fluorescence, higher = more signal
# [15] = COS7 lysate on small-molecule microarray, probe aHis, 635 nm (AID 1123); conditions: COS7 cell lysate, fluorescence, higher = more signal;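 also: z-score combines 667nm fluorescence intensity with signal-to-noise per printed compound spot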
# [16] = compound binding in COS7 lysate, probe aLAP1, primary screen, cell lysate, small-molecule microarray (AID 1124); conditions: probe aLAP1, fluorescence, higher = more signal;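 also: lysate comes from COS7 cells expressing LAP1 and is applied at 0.3 µg/mL; score merges spot fluorescence near 667 nm with signal-to-noise over triplicate slides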
# Sam68 (KHDRBS1) = experiment: Sam68 small-molecule binders, primary screen, biochemical, small-molecule microarray, 635 nm fluorescence (AID 1125); conditions: small-molecule microarray binding, higher = more signal;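 also: score merges 667 nm channel intensity with signal to noise over triplicate slides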
# [17] = tested on: Chordin-like protein 2 (CHRDL2); experiment: CHRDL2 small-molecule binders, primary screen, biochemical, small-molecule microarray, 635 nm fluorescence (AID 1126); conditions: small-molecule microarray binding, fluorescence 635 nm; higher = more signal;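 also: printed compound slides probed with Chrdl2 protein at 4 µg/mL for 1 h at 4 C; score merges 667 nm emission intensity with signal to noise over three replicate slides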
# [18] = target: Concanavalin-A (Canavalia ensiformis) (UniProt P02866); experiment: ConA small-molecule binders, primary screen, artefact control for SMM control protein annotation, biochemical, small-molecule microarray, Alexa647 label, 635 nm (AID 1127); conditions: ConA-A647 binding fluorescence, higher = more signal;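 also: z combines 667 nm emission intensity with signal-to-noise across three replicate slides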
# Concanavalin-A (Canavalia ensiformis), sequence (P02866 whole entry, looked up): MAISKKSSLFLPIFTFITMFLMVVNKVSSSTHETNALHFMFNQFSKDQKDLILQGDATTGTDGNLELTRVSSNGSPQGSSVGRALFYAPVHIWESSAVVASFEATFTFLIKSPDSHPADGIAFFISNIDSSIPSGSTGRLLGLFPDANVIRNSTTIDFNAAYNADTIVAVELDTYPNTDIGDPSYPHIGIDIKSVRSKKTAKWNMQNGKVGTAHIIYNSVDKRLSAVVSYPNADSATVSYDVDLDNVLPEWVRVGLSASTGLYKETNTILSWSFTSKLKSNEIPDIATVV
# Left-right determination factor 2 (Homo sapiens), sequence (O00292 whole entry, looked up): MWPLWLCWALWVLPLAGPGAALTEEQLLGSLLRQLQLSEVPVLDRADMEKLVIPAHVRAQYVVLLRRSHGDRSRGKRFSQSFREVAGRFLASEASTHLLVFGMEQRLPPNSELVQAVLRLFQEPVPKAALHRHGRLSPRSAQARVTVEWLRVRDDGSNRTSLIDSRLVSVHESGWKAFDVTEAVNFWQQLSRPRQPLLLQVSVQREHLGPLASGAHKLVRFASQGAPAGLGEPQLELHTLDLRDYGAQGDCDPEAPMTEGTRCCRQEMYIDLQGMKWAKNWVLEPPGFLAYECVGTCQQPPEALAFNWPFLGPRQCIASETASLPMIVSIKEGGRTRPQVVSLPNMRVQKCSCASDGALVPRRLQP
# Alpha-bungarotoxin (Bungarus multicinctus), sequence (P60615 whole entry, looked up): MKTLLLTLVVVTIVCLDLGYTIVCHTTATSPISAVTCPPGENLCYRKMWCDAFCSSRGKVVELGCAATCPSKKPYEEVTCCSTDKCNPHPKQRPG
# Torsin-1A-interacting protein 1 (Homo sapiens), sequence (Q5JTV8 whole entry, looked up): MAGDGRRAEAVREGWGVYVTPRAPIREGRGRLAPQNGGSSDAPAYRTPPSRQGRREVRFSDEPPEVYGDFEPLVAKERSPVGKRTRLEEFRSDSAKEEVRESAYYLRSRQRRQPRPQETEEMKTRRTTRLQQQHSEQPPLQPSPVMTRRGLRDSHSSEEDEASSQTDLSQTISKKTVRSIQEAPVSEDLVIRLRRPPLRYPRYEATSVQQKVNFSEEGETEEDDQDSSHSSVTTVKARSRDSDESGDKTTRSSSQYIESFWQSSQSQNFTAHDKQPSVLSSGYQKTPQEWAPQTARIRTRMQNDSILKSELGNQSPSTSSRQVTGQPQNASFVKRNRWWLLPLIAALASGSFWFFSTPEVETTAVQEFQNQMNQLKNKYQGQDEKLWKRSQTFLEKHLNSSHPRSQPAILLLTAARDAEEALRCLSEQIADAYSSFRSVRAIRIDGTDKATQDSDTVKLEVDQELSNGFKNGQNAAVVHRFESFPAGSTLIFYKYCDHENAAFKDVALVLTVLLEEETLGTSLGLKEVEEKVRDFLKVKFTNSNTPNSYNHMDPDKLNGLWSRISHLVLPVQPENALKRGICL
# Albumin (Bos taurus), sequence (P02769 whole entry, looked up): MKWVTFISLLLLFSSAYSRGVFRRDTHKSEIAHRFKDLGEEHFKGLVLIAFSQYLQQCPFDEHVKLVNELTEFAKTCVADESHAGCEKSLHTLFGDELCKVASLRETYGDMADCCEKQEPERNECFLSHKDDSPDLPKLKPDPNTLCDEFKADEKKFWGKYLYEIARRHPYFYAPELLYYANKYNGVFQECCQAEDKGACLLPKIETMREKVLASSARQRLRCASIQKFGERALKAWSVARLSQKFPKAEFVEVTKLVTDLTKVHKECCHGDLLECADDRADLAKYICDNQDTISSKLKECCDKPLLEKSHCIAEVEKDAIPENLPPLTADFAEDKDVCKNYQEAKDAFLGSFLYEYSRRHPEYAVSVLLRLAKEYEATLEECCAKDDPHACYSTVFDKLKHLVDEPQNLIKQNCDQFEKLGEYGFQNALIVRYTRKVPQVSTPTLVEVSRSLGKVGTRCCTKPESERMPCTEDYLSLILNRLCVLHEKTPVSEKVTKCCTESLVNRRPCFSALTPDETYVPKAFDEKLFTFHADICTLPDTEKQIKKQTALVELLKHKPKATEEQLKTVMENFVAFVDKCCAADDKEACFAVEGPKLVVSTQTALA
SMILES,composite z-score [1],z-score [2],composite z-score [3],composite z-score [4],composite z-score [5],composite z-score [6],composite z-score [7],composite z-score [8],composite z-score [9],composite z-score [10],composite z-score (Albumin (Bos taurus)),composite Z-score [11],composite z-score [12],composite z-score [13],composite z-score [14],composite z-score [15],composite z-score [16],composite z-score (Sam68 (KHDRBS1)),composite z-score [17],composite z-score [18]
O=C1[C@H]2[C@H]3[C@H](O)[C@H](O)CC(=NO[C@@H]4O[C@H](CO)[C@@H](O)[C@H](O)[C@H]4O)[C@H]3CC[C@H]2C(=O)N1c1cccc(Oc2ccccc2)c1,0.583,-0.243,0.723,-0.0761,-0.474,-0.168,-0.349,-0.129,0.675,-0.0791,-0.0534,0.189 (inactive),-0.118,-0.133,-0.0707,0.305,0.105,0.88,0.48,0.264
CC(=O)OC[C@H]1OC(ON=CC[C@@H]2C=C[C@H](OC(C)=O)[C@@H](COC(C)=O)O2)[C@H](OC(C)=O)[C@@H](OC(C)=O)[C@@H]1OC(C)=O (stereo not given in full),0.781,-0.3,0.624,-0.0804,-0.819,-0.0957,-0.154,-0.144,-0.0191,-0.461,0.0478,0.359 (inactive),0.144,-0.14,-0.451,-0.011,0.31,1.14,-0.794,0.215
O=C(NN=C1C[C@@H](O)[C@@H](O)[C@@H]2[C@@H]3C(=O)N(Cc4ccccc4)C(=O)[C@@H]3CC[C@@H]12)OCc1ccccc1,-0.572,0.104,0.401,-0.619,-0.786,-0.143,-0.197,-0.223,-0.0694,0.0077,-0.225,0.586 (inactive),0.0591,-0.129,-0.362,-0.723,-0.169,-0.917,0.476,-0.292
CCc1cc2c(nc1CC)CCN(CCC(C)=NO[C@H](C)c1cn([C@H](CO)Cc3ccccc3)nn1)C2,0.21,-2.38,0.437,-0.315,-0.439,-0.0165,1.19,-0.4,0.967,0.568,0.867,-0.51 (inactive),0.189,-0.101,0.0934,0.287,0.022,0.708,0.357,-0.0875
CCN1C(=O)[C@@H]2[C@H]3C(=CC[C@@H]2C1=O)C1(OCCCO1)[C@H]1O[C@H]1[C@H]3O,1.38,-4.67,0.352,0.669,-0.536,0.0293,-0.304,0.194,1.27,0.857,0.488,0.369 (inactive),0.162,-0.0948,0.429,2.12,0.251,1.29,0.333,1
COC(=O)CC=C[C@@H](C)[C@@H](C=NO[C@H](C)c1cn([C@H](CO)Cc2ccccc2)nn1)OC,0.319,-1.3,1.1,-1.03,-1.24,-0.0179,-0.138,-0.191,0.427,0.608,0.113,0.215 (inactive),0.118,-0.118,-0.16,0.188,0.456,0.804,0.944,0.254
CCCNC(=O)OC[C@H]1O[C@H](CCON=C(C)CCC(=O)OC[C@H]2O[C@H](c3ccccc3)C=C[C@@H]2Oc2ccc(OC)cc2)C=C[C@@H]1Oc1ccc(OC)cc1,-0.996,-1.17,-0.126,-0.449,-0.678,-0.0685,-0.138,-0.0039,0.23,-0.183,0.161,-0.0662 (inactive),-0.0762,-0.14,-0.459,-0.528,-0.155,-1.25,-0.181,-0.721
C=CC[C@@H]1C=C[C@H](ON=C(C)CCC(=O)OC[C@H]2O[C@H](c3ccccc3)C=C[C@@H]2Oc2ccc(OC)cc2)[C@@H](CO)O1,-0.0821,-1.54,-0.189,-0.725,-0.878,-0.152,-0.221,-0.158,0.106,-0.55,-0.1,0.741 (inactive),-0.171,-0.177,-0.273,0.342,-0.0007,0.144,-0.0018,-0.152
O=C1[C@H]2[C@H]3[C@H](O)[C@H](O)CC(=NOC[C@@H](O)COCc4ccco4)[C@H]3CC[C@H]2C(=O)N1c1ccc(F)cc1F,-3.61,-0.988,0.0845,-1.3,-1.07,-0.282,-0.504,1.39,0.346,-0.59,-0.0108,-0.214 (inactive),-0.291,-0.146,0.823,-0.823,0.0839,-1.25,-0.48,-1.03
Cc1ccc(S(=O)(=O)N[C@H]2COC(=O)CC=C[C@H](C)[C@@H](NS(=O)(=O)c3ccc(C)cc3)COC(=O)CC=C[C@@H]2C)cc1,0.584,-0.622,0.518,-0.324,-0.6,-0.351,-0.476,-0.0381,-0.129,0.149,-0.109,-0.286 (inactive),0.0282,-0.14,-0.0386,-0.364,-0.242,0.0236,0.477,0.128
CCc1cc2c(nc1CC)CCN(CCC(C)=NO[C@H](C)c1cn([C@@H]3COC[C@H]3O)nn1)C2,-0.236,-0.53,0.368,-0.433,-0.931,-0.0479,0.0723,-0.172,0.651,0.173,-0.559,0.577 (inactive),-0.005,-0.0554,0.202,-0.394,0.111,0.325,0.61,-0.178
